Experimental findings from PubChem BioAssay are described below.

Activity calls are given as the source filed them.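 Rule for the calls, unless noted: active = fluorescence slope after compound addition differing from the mean of all screened samples at 99.7% confidence, in either direction; inactive = the rest.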

The nature of assay [1]: inhibitors of TNFa-induced NFkB p65 translocation, primary screen, imaging, HUVEC, MLSMR starter and 10KST1 sets (AID 438;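 active = inhibition above 20% together with a positive visual image hit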;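 note: compound added about 3h40 before a 20 min TNFalpha stimulation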;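 for inhibition: signal is the nuclear over cytoplasmic p65 intensity ratio per well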). Particulars: HUVEC TNFa-induced p65 nuclear translocation; cell count: measured here: nuclei count (cytotoxicity indicator), at 2.08 µM; inhibition: at 2 µM, stronger effect = higher value, 0% TNFa-plus-vehicle, 100% no-TNFa wells.
A short description of assay [2]: reduction of polyQ htt aggregates in cells – imaging, exon1htt(103Q)mCFP cells, high-content imaging, primary screen (AID 483;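 active = visual image review flags a hit and inhibition of aggregation exceeds 20%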;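 note: compound exposure lasted 3 days before fixation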;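 for nuclei count: percent of the per-plate median nuclei count of sample wells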). Particulars: exon1htt(103Q)mCFP cell line, aggregate imaging, at 2 µM; inhibition of aggregation: stronger effect = higher value; nuclei count: measured here: cell count, toxicity.
Assay [3] is described as follows: endothelial E-selectin expression blockers – imaging, HUVEC, immunofluorescence, MLSMR starter and 10KST1 sets, primary screen (AID 487;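 active = visually confirmed hit in the image check and inhibition above 20%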;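 for inhibition: signal is fraction of cell area covered by stained E-selectin grains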;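 for nuclei count: 100% = median nuclei count of all wells on the same plate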). Particulars: HUVEC TNFalpha-induced E-selectin immunofluorescence imaging, at 2 µM; inhibition: stronger effect = higher value; nuclei count: measured here: cell number, toxicity.
Assay [4] in a line: Primary imaging screen for DUSP6 inhibitors that restore phospho-Erk in transfected HeLa cells, chemical complementation (AID 609;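 active = compounds giving at least 50% inhibition in the cell-based MKP-3 phosphatase rescue imaging test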;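 for inhibition: phospho-Erk level distribution per well compared with pooled transfected vehicle control wells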). The note with it: HeLa MKP-3 transfected, phospho-Erk imaging KS statistic, at 10 µM, cells stimulated with TPA for 15 min.
Assay [5] has as its target Dual specificity protein phosphatase 6 (Homo sapiens) (UniProt Q16828). The assay is described as above. Particulars: HeLa MKP-3 transfected, phospho-Erk imaging KS statistic; at 10 µM; stronger effect = higher value; cells stimulated with TPA for 15 min.
In assay [6] the target is Voltage-gated potassium channel subunit beta-2 (Rattus norvegicus) (UniProt P62483). The experiment in a line: inhibitors of rat Kvbeta2 reductase activity – biochemical, NADPH fluorescence, primary screen (AID 622;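 active = fluorescence slope higher than the sample average by over 3 SD, cut at about -0.22 in these data, passing the limit was not always enough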;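 note: slope of raw intensity against log time taken from 70 to 1610 s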). The note with it: recombinant KvBeta, 4-cyanobenzaldehyde reduction, at 10 µM, stronger effect = higher value.
Chain of Voltage-gated potassium channel subunit beta-2 (Rattus norvegicus) (P62483 whole entry, looked up): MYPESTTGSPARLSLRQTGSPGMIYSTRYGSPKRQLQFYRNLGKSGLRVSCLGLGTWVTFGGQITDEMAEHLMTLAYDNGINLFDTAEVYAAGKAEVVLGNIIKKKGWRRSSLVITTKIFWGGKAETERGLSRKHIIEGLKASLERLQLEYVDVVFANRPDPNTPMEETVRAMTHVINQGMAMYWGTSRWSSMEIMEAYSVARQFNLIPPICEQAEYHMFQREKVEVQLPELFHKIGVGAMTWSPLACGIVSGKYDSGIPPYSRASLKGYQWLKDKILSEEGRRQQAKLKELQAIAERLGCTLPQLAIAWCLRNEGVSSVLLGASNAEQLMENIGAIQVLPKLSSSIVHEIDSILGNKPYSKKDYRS
Assay [7] has the same target. In words: enhancers of rat Kvbeta2 NADPH turnover – biochemical, NADPH fluorescence, primary screen (AID 623;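 active = NADPH fluorescence slope more negative than the mean of all samples by about 3 SD, 99.7% confidence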;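 note: fluorescence intensity change per second fitted from 20 to 320 s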). Particulars: Recombinant KvBeta, NADPH fluorescence decrease slope, 10 min; at 10 µM; stronger effect = lower value.
Assay [8] concerns the target Alpha-2C adrenergic receptor (Homo sapiens) (UniProt P18825). The experiment in a line: compounds altering alpha2C-coupled GIRK flux – cell-based, HEK293 alpha2C/GIRK1/2, thallium flux, primary screen (AID 624).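 Note: slope of fluorescence ratio to pre-addition baseline per second over 15 to 24 s.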 The note with it: thallium flux BTC fluorescence, at 10 µM, actives lie on both sides.
The nature of assay [9]: inhibitors of larval lipid processing in zebrafish, primary screen, whole organism, PED6 fluorescence, gall bladder and intestine (AID 686;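 active = a full or partial loss of lipid-probe fluorescence in the fish gall bladder, intestine or both, judged by eye; inactive = no fluorescence loss, or compound toxic to the fish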;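 note: larvae 5 to 7 days old with five fish per well; signal comes from phospholipase A2 cleavage of quenched PED6 carried via bile; overnight exposure to compound and PED6 before scoring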). The note with it: Zebrafish larvae PED6 lipid processing, fluorescence scoring; screened at 20 µM (by protocol).
Assay [10] is described as follows: loss of swimming-algae plug formation – whole organism, Chlamydomonas reinhardtii, WT vs cilia-less mutant, absorbance, 96-well, primary screen (AID 463189;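 active = inhibition at or above 50% relative to wild type and mutant plate controls; inactive = inhibition below 50%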;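 note: 0% = wild type cc124 cells in DMSO and 100% = ciliumless bld1 mutant cells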). The note with it: Chlamydomonas reinhardtii gravitaxis, OD600 absorbance, 2 days; at 10 µM; stronger effect = higher value.
Assay [11] is described as follows: blockers of RIG-like receptor reporter activation – cell-based, Sendai virus stimulus, luciferase, 10K MLSCN set, TLR/RLR signaling modifier project, primary screen (AID 602276;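 active = inhibition at or above 50% at 10 µM; inactive = inhibition below 50%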;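 note: firefly luciferase from ISG56 promoter only with Renilla not read in this screen; 0% = Sendai virus plus DMSO and 100% = medium plus DMSO without virus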). The note with it: HEK293 RL24 IRF3 luciferase reporter, at 10 µM, stronger effect = higher value. Background: A reporter such as luciferase makes a cellular process visible.
The nature of assay [12]: TLR3 IRF3 reporter activation blockers – cell-based, poly I:C stimulus, luciferase, 10K MLSCN set, primary screen (AID 602277;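 active = inhibition of the reporter signal at or above 50%; inactive = inhibition below 50%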). The note with it: HEK293-TLR3 RL24 IRF3 luciferase reporter, at 10 µM, stronger effect = higher value.
Setting [13] is: measured here: cell density z-score.
Setting [14] is: measured here: nuclear c-Myc green intensity z-score.
Setting [15] is: measured here: nuclear pErk red intensity z-score, stronger effect = higher value.

Chain of Dual specificity protein phosphatase 6 (Homo sapiens) (Q16828 whole entry, looked up): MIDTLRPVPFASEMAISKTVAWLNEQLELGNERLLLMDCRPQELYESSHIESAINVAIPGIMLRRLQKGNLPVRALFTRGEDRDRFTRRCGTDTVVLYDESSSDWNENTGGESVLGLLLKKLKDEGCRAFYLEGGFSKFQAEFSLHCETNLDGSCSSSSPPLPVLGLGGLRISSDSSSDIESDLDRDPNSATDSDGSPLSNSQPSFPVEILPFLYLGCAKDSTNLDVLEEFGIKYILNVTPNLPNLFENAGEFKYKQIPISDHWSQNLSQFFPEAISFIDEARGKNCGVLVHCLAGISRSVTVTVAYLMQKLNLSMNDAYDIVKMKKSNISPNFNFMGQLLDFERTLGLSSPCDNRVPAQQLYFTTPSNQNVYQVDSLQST
Chain of Alpha-2C adrenergic receptor (Homo sapiens) (P18825 whole entry, looked up): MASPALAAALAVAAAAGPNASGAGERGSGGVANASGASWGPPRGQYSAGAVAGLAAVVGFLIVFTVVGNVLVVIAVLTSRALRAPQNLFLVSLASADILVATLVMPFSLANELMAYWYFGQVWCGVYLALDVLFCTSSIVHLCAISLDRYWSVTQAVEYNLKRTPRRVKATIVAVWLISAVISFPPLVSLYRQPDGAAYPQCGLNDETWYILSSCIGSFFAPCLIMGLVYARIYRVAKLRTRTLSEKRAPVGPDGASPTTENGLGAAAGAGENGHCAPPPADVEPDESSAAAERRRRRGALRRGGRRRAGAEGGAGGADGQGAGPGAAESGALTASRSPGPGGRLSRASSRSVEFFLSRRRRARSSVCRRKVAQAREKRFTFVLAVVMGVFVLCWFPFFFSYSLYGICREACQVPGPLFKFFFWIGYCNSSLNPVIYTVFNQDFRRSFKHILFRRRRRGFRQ

As to `Cc1nc(NS(=O)(=O)c2ccccc2)sc1NC(=O)OC(C)C`, the cell count in assay [1] was determined as 364. For the same compound, the inhibition in assay [1] was -12.7% (inactive); in assay [3], -118% (inactive); in assay [5], 17.5% (inactive); in assay [10], 16.7% (inactive); in assay [11] it was 2.77% (inactive); in assay [12], 9.41% (inactive). The inhibition of aggregation in assay [2] is -9.8% (inactive). Moreover, the figures for the nuclei count in assay [2] and in [3] were 108% and 138%, respectively. For the same compound, the z-score in assay [4] (setting [13]) was -0.163; in assay [4] (setting [14]), -0.612; in assay [4] (setting [15]), 0.551. Also, the fluorescence slope in assay [6] was -0.415 (inactive). Moreover, the NADPH fluorescence slope in [7] is 1e-05 (inactive). Besides, in assay [8], the slope was 0.00272 (inactive). Further, the compound was called inactive in [9].
As to `C/C=C(/C(=C/C)c1ccc(O)cc1)c1ccc(O)cc1`, the cell count in [1] stood at 603. In addition, the inhibition in assay [1] was -14.5% (inactive); in assay [3], -76% (inactive); in [5] it was 13.3% (inactive); in assay [10], 25.6% (inactive); in assay [11] it was 8.63% (inactive); in assay [12], 33.1% (inactive). Moreover, the inhibition of aggregation in assay [2] is 10.1% (inactive). Also, the nuclei count in [2] stood at 112%; in assay [3] it was 132%. Besides, the z-score in assay [4] (setting [13]) is -0.991; in assay [4] (setting [14]) it was -0.543; in [4] (setting [15]), 0.777. Moreover, the fluorescence slope in [6] is -0.459 (inactive). Besides, the NADPH fluorescence slope in assay [7] was -5.4e-05 (inactive). Also, the slope in [8] was 0.00464 (inactive). Besides, the compound was classed as inactive in [9].
Regarding `CCOc1nc(SCCOc2ccccc2)nc(N(C)C)n1`, the cell count in assay [1] came to 397. The inhibition was -7.1% (inactive) in assay [1]; -68.5% (inactive) in assay [3]; 22.8% (inactive) in assay [5]; 28.4% (inactive) in [10]; 0.0705% (inactive) in assay [11]; -11.2% (inactive) in [12]. For the same compound, the inhibition of aggregation in [2] is 4.3% (inactive). For the same compound, the nuclei count in assay [2] is 54%; in [3], 113%. Moreover, the z-score in [4] (setting [13]) was 0.798; in assay [4] (setting [14]), -0.437; in assay [4] (setting [15]) it was -0.913. Also, the fluorescence slope in assay [6] is -0.395 (inactive). Also, in [7], the NADPH fluorescence slope is 1.4e-05 (inactive). Further, in assay [8], the slope is 0.00398 (inactive). Further, in assay [9], the result was inactive.
Turning to `O=C1NC(c2cccs2)Nc2ccccc21` (stereo not given), in [1], the cell count is 600. The inhibition in [1] was -16.1% (inactive); in assay [3] it was -3.3% (inactive); in assay [5], 1.12% (inactive); in assay [10], 15.5% (inactive); in [11] it was -3% (inactive); in assay [12], 0.34% (inactive). In addition, the inhibition of aggregation in assay [2] is 14.1% (inactive). For the same compound, the values for the nuclei count in assay [2] and in [3] were 130% and 140%, respectively. The values for the z-score in assay [4] (setting [13]), in assay [4] (setting [14]) and in [4] (setting [15]) were -1.25, -1.7 and 1.79, respectively. Moreover, the fluorescence slope in assay [6] was -0.292 (inactive). In addition, the NADPH fluorescence slope in [7] is -3.3e-05 (inactive). Also, the slope in assay [8] is 0.00756 (inactive). In assay [9], the call was inactive.
On to `CN1CC=C2C(C#N)=C(N)C(C#N)(C#N)[C@H](c3cccc(Cl)c3)C2C1` (stereo not given in full), for which the cell count in assay [1] came to 642. Also, the inhibition in assay [1] is -6% (inactive); in assay [3], -18.6% (inactive); in [5] it was 71% (inactive); in assay [10] it was 5.27% (inactive); in assay [11], 13.6% (inactive); in assay [12], 24.1% (inactive). The inhibition of aggregation in assay [2] was -38.1% (inactive). For the same compound, the nuclei count in assay [2] turned out to be 98.3%; in assay [3], 125%. The figures for the z-score in assay [4] (setting [13]), in assay [4] (setting [14]) and in assay [4] (setting [15]) were 0.015, 5.62 and 0.205, respectively. For the same compound, the fluorescence slope in assay [6] is -0.368 (inactive). For the same compound, in [7], the NADPH fluorescence slope is -4.7e-05 (inactive). For the same compound, the slope in [8] is 0.00551 (inactive). Moreover, the call in assay [9] was inactive.
Turning to `CCOC(=O)N1CCN(C(=O)c2cn(CC)c3cc(N4CCN(C)CC4)c(F)cc3c2=O)CC1`, the cell count in assay [1] was found to be 544. The inhibition is 2.6% (inactive) in [1]; -20.9% (inactive) in [3]; -7.28% (inactive) in assay [5]; 15.7% (inactive) in assay [10]; 21.5% (inactive) in assay [11]; 21.4% (inactive) in assay [12]. The inhibition of aggregation in assay [2] is 15.1% (inactive). Further, the figures for the nuclei count in assay [2] and in assay [3] were 96% and 121%, respectively. Moreover, the z-score was 0.456 in assay [4] (setting [13]), 0.816 in assay [4] (setting [14]) and -1.34 in [4] (setting [15]). For the same compound, the fluorescence slope in assay [6] was -0.267 (inactive). For the same compound, in assay [7], the NADPH fluorescence slope was 1.3e-05 (inactive). Also, the slope in assay [8] is 0.00518 (inactive). The compound was called inactive in assay [9].
On to `NNC(=O)c1ccncc1`, for which the cell count in assay [1] was 640. Besides, the inhibition in assay [1] was 1.1% (inactive); in assay [3], -58.5% (inactive); in [5], 16.8% (inactive); in [10], 2.05% (inactive); in [11], 13.6% (inactive); in assay [12], 39.7% (inactive). Also, the inhibition of aggregation in assay [2] is -3.3% (inactive). Moreover, the nuclei count in [2] turned out to be 113%; in assay [3] it was 126%. Moreover, the z-score was 1.92 in [4] (setting [13]), 0.875 in assay [4] (setting [14]) and -1.14 in assay [4] (setting [15]). The fluorescence slope in assay [6] is -0.467 (inactive). In addition, the NADPH fluorescence slope in assay [7] is -6.4e-05 (inactive). The slope in [8] is 0.00499 (inactive). For the same compound, the compound was classed as inactive in assay [9].
Regarding `Cc1csc(NC(=O)CSc2nsc(SCC(=O)Nc3nc(C)cs3)c2C#N)n1`, the cell count in [1] came to 655. Further, the inhibition in assay [1] was -10.4% (inactive); in [3], -15.8% (inactive); in assay [5], 6.51% (inactive); in [10] it was 2.21% (inactive); in assay [11] it was -8.75% (inactive); in [12] it was -83.6% (inactive). Moreover, the inhibition of aggregation in [2] was 12.2% (inactive). The results for the nuclei count in assay [2] and in assay [3] were 105% and 141%, respectively. Besides, the figures for the z-score in [4] (setting [13]), in [4] (setting [14]) and in assay [4] (setting [15]) were -1.33, 0.375 and -0.579, respectively. Besides, the fluorescence slope in assay [6] is -0.37 (inactive). Also, the NADPH fluorescence slope in assay [7] was -3.7e-05 (inactive). The slope in assay [8] was 0.00462 (inactive). For the same compound, the compound was classed as inactive in assay [9].
With `CC(=O)[C@@]1(O)CC[C@H]2[C@@H]3CCC4=CC(=O)CC[C@]4(C)[C@H]3[C@@H](O)C[C@@]21C`, in assay [1], the cell count came out at 623. Further, the inhibition in [1] was 0.5% (inactive); in assay [3], -142% (inactive); in [5], -4.44% (inactive); in assay [10] it was -7.94% (inactive); in assay [11] it was 8.03% (inactive); in [12], 38.5% (inactive). In [2], the inhibition of aggregation is 16.3% (inactive). Moreover, the figures for the nuclei count in [2] and in assay [3] were 83% and 140%, respectively. Also, the z-score in [4] (setting [13]) is -0.503; in assay [4] (setting [14]) it was -0.682; in [4] (setting [15]), 0.228. Also, the fluorescence slope in [6] was -0.495 (inactive). For the same compound, in [7], the NADPH fluorescence slope is -5.2e-05 (inactive). For the same compound, the slope in assay [8] is 0.00465 (inactive). Also, the result in [9] was inactive.
With `CCOC(=O)[C@H](CCc1ccccc1)N[C@@H](C)C(=O)N1CCC[C@H]1C(=O)O`, the cell count in assay [1] came to 512. For the same compound, the inhibition in [1] is -1.7% (inactive); in assay [3], -7.9% (inactive); in [5] it was 11.3% (inactive); in [10] it was 34.1% (inactive); in assay [11], 9.18% (inactive); in assay [12] it was 28.5% (inactive). The inhibition of aggregation in assay [2] was -27.5% (inactive). The nuclei count in [2] was found to be 76.9%; in [3], 112%. Besides, the z-score in assay [4] (setting [13]) was 1.2; in assay [4] (setting [14]) it was 0.592; in assay [4] (setting [15]), -0.0475. Moreover, in assay [6], the fluorescence slope was -0.554 (inactive). Further, in assay [7], the NADPH fluorescence slope is -1.6e-05 (inactive). The slope in assay [8] is 0.00627 (inactive). The outcome in assay [9] was inactive.

The inhibition is the relative decrease from the control value, in per cent.
